Several values for one entry are separate records, joined by “and”; a condition that tells them apart may be missing. Identical values can stand only once. Records with an inconclusive call do not appear. Activity calls are given as the source filed them. The call rests on the fitted dose curve; in most records, active means well fitted inhibition curve with a large enough effect; inconclusive means small, poorly fitted or top-dose-only effect; inactive means flat fitted curve, though single readings scatter.
Columns and labels:
CRL-7250 = normal cell line; test: Cytotoxic Profiling of Annotated Libraries Using Quantitative High-Throughput Screening (AID 1296008); conditions: Five cell lines viability, CellTiter-Glo ATP luminescence, 48-72 h; max response: hits give low values; further: potency means the concentration at half of the fitted maximal effect
How it was run: (§1)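 Cells exposed to compounds for 48 or 72 hr at 37 degrees Celsius. Viability read as ATP-coupled luminescence with CellTiter-Glo after 10 min at room temperature.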

HEK293 = test: as above; conditions: Five cell lines viability, CellTiter-Glo ATP luminescence, 48-72 h; max response: hits give low values
How it was run: as §1

HaCat [1] = test: as above; conditions: Five cell lines viability, CellTiter-Glo ATP luminescence, 48-72 h; max response: hits give low values
How it was run: as §1

KB-3-1 = test: as above; conditions: Five cell lines viability, CellTiter-Glo ATP luminescence, 48-72 h; max response: hits give low values
How it was run: as §1

NIH3T3 = test: as above; conditions: Five cell lines viability, CellTiter-Glo ATP luminescence, 48-72 h; max response: hits give low values
How it was run: as §1

HEK293T = test: qHTS assay to identify novel small-molecules to repurpose for Merkel cell carcinoma treatment (AID 1296009); conditions: MCC and control cell lines, CellTiter-Glo viability, 72 h; series mostly up to 44.8 µM
How it was run: (§2)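 Dose-response viability screen; 72 hr exposure at 37 degree celsius; CellTiter-Glo added, 10 min room temperature, luminescence read; RLUs scaled between no-cell and DMSO wells.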

HACAT [2] = test: as above; conditions: MCC and control cell lines, CellTiter-Glo viability, 72 h; at 44.8 µM (top of the series) unless noted
How it was run: as §2

MCC-13 = test: as above; conditions: MCC and control cell lines, CellTiter-Glo viability, 72 h; series mostly up to 46 µM
How it was run: as §2

MCC-26 = test: as above; conditions: MCC and control cell lines, CellTiter-Glo viability, 72 h; series mostly up to 46 µM
How it was run: as §2

MKL-1 = test: as above; conditions: MCC and control cell lines, CellTiter-Glo viability, 72 h; series mostly up to 46 µM
How it was run: as §2
Further: nearly all actives have a fitted effect of over 60% in size.
On the % scale 0 is the no-effect control and ±100 the full control effect.

COC12CC3C(C(C)C1=CC(=O)O2)C(O)C(OC(C)=O)C1C(C)(C)C(OC(C)=O)CCC31C (configuration not stated)
inactive: max response (CRL-7250) 0.349% | outcome (HEK293) | max response (HaCat [1]) -18.1% | outcome (KB-3-1) | outcome (NIH3T3) | Potency (HEK293T)

CNc1nc(Nc2cnn([C@H]3CCN(C4COC4)C[C@@H]3F)c2Cl)ncc1C(F)(F)F
active: Potency (HEK293) 23.1 µM and 9.33 µM
inactive: max response (CRL-7250) -6.85% and -3.81% | outcome (HaCat [1]) | max response (NIH3T3) -26.9% | outcome (HACAT [2])

C/C=C1\[C@H](O[C@@H]2O[C@H](CO)[C@@H](O)[C@H](O)[C@H]2O)OC=C(C(=O)OC)[C@H]1CC(=O)OC
inactive: outcome (CRL-7250) | outcome (HEK293) | outcome (HaCat [1]) | outcome (NIH3T3) | outcome (HACAT [2]) inactive [at 17.4 µM] | Potency (HEK293T)

O=C(OCC12OC1C=CC(OC(=O)c1ccccc1)C2O)c1ccccc1 (configuration not stated)
inactive: max response (CRL-7250) 4.27% | outcome (HEK293) | max response (HaCat [1]) 0.27% | max response (KB-3-1) 9.03% | max response (NIH3T3) -13.1% | Potency (HEK293T)

C=C1CC23CCC4[C@@](C)(CCC[C@@]4(C)C(=O)O)C2CCC1C3 (some centres not stated)
inactive: max response (CRL-7250) -2.77% | outcome (HEK293) | max response (HaCat [1]) -11.3% | max response (KB-3-1) 2.07% | max response (NIH3T3) 3.55% | Potency (HEK293T)

CCc1nc(C(N)=O)c(Nc2ccc(N3CCC(N4CCN(C)CC4)CC3)c(OC)c2)nc1NC1CCOCC1
active: Potency (CRL-7250) 5.24 µM | Potency (HEK293) 1.61 µM and 1.32 µM | Potency (HaCat [1]) 2.55 µM | Potency (NIH3T3) 1.01 µM and 831 nM

CC(C)C1=CC2=CCC3[C@](C)(CCC[C@@]3(C)C(=O)O)C2CC1=O (some centres not stated)
inactive: outcome (CRL-7250) | outcome (HEK293) | max response (HaCat [1]) 1.19% | max response (KB-3-1) 8.65% | outcome (NIH3T3) | Potency (HEK293T)

CC1(C(=O)O)CCCC2(C)C1CCC13CC(CCC21)C1(CO)OC31 (configuration not stated)
inactive: max response (CRL-7250) -3.21% | outcome (HEK293) | outcome (HaCat [1]) | outcome (NIH3T3) | outcome (HACAT [2]) | Potency (HEK293T)

CC1(C)CCCC2(C)C(CO)C3CCC2C31 (configuration not stated)
inactive: max response (CRL-7250) -0.786% | outcome (HEK293) | max response (HaCat [1]) 0.929% | outcome (KB-3-1) | outcome (NIH3T3) | Potency (HEK293T)

CC(=O)c1c(O)cc2cccc3c2c1CC(C)(O)O3 (configuration not stated)
inactive: outcome (CRL-7250) | outcome (HEK293) | outcome (HaCat [1]) | max response (NIH3T3) -0.44% | outcome (HACAT [2]) | Potency (HEK293T)

CN1Cc2c(N)cccc2C(c2ccccc2)C1 (configuration not stated)
inactive: max response (CRL-7250) -1.42% | max response (HEK293) 3.6% | max response (HaCat [1]) -17.5% | max response (KB-3-1) -2.79% | outcome (NIH3T3) | outcome (MCC-13) | outcome (MCC-26) | outcome (MKL-1)

C[C@]12CCC(=O)C=C1[C@@H](O)C[C@@H]1[C@@H]2[C@@H](O)C[C@@]2(C)[C@H]1CC[C@]2(O)C(=O)CO
inactive: outcome (CRL-7250) | outcome (HEK293) | max response (HaCat [1]) 1.59% | max response (KB-3-1) 8.45% | outcome (NIH3T3) | Potency (HEK293T)

CC(C#N)C(C)O[C@@H]1O[C@H](CO)[C@@H](O)[C@H](O)[C@H]1O (some centres not stated)
inactive: outcome (CRL-7250) | outcome (HEK293) | outcome (HaCat [1]) | outcome (NIH3T3) | outcome (HACAT [2]) | Potency (HEK293T)

CC1CCC2(C(=O)OC3OC(CO)C(O)C(O)C3O)CCC3(C(=O)O)C(=CCC4C5(C)CCC(OC6OC(C)C(O)C(O)C6O)C(C)(C)C5CCC43C)C2C1C (configuration not stated)
inactive: max response (CRL-7250) 1.53% | outcome (HEK293) | outcome (HaCat [1]) | max response (NIH3T3) 4.68% | outcome (HACAT [2]) inactive [at 17.4 µM] | Potency (HEK293T)

CC1(C)C(=O)N2c3ccccc3[C@]3(CC(n4cnc5ccccc5c4=O)C(=O)O3)[C@H]2N1O (some centres not stated)
inactive: outcome (CRL-7250) | outcome (HEK293) | outcome (HaCat [1]) | max response (NIH3T3) 1.65% | outcome (HACAT [2]) inactive [at 17.4 µM] | Potency (HEK293T)

C/C=C/C=C/C(CC(=O)O)Nc1ccc(C=O)cc1 (configuration not stated)
inactive: outcome (CRL-7250) | outcome (HEK293) | outcome (HaCat [1]) | max response (NIH3T3) 3.97% | outcome (HACAT [2]) | Potency (HEK293T)

CC1(C)CCC(C)(C)c2cc([C@@H](O)C(=O)Nc3ccc(C(=O)O)cc3F)ccc21
inactive: max response (CRL-7250) -3.37% | outcome (HEK293) | max response (HaCat [1]) -6.8% | outcome (KB-3-1) | outcome (NIH3T3) | Potency (HEK293T)

C=C1C[C@]23C[C@H]1CC[C@H]2[C@]1(C)CCC[C@@]2(CO)C(=O)O[C@H]([C@H]21)[C@@H]3O
inactive: max response (CRL-7250) -1.22% | outcome (HEK293) | outcome (HaCat [1]) | max response (NIH3T3) 2.59% | outcome (HACAT [2]) | Potency (HEK293T)
